From ChEMBL document CHEMBL1961873, “Compounds: GSK PKIS; Assays: Nanosyn kinase panel” (2012) come the findings set out here.

In assay [1] the target is Protein kinase C gamma type (Homo sapiens) (UniProt P05129). To be noted: at 1 µM.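 Further: each value is an averaged percent inhibition of the enzyme.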
In assay [2] the target is T1, Protein kinase C iota type (Homo sapiens) (UniProt P41743).
T1 sequence (whole entry): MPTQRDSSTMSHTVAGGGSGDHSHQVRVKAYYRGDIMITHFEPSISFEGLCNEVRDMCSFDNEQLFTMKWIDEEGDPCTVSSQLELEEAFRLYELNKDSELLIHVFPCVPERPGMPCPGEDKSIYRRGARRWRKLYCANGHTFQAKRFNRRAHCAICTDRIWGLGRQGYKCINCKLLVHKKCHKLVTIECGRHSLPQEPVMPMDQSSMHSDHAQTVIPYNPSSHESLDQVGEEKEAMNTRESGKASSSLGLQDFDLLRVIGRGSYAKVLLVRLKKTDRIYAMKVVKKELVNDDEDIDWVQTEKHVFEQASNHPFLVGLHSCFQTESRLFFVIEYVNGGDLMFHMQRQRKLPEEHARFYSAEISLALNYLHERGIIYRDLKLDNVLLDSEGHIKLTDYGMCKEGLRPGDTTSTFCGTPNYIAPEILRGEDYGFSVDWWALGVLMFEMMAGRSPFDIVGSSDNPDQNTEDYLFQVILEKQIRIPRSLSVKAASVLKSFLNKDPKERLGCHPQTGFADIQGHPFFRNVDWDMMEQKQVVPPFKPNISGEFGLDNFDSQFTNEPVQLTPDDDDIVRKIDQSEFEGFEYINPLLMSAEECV
The note with it: at 0.1 µM.

In assay [3] the target is T1, Protein kinase C iota type (Homo sapiens). The note with it: at 1 µM.
Assay [4] has as its target Protein kinase C theta type (Homo sapiens) (UniProt Q04759). To be noted: at 0.1 µM.
Assay [5] shares this target. To be noted: at 1 µM.
Assay [6] addresses Protein kinase C beta type (Homo sapiens) (UniProt P05771). To be noted: at 0.1 µM.
Assay [7] has the same target. The note with it: at 1 µM.
For assay [8], the target named is T2, Serine/threonine-protein kinase D1 (Homo sapiens) (UniProt Q15139).
T2 sequence (whole entry): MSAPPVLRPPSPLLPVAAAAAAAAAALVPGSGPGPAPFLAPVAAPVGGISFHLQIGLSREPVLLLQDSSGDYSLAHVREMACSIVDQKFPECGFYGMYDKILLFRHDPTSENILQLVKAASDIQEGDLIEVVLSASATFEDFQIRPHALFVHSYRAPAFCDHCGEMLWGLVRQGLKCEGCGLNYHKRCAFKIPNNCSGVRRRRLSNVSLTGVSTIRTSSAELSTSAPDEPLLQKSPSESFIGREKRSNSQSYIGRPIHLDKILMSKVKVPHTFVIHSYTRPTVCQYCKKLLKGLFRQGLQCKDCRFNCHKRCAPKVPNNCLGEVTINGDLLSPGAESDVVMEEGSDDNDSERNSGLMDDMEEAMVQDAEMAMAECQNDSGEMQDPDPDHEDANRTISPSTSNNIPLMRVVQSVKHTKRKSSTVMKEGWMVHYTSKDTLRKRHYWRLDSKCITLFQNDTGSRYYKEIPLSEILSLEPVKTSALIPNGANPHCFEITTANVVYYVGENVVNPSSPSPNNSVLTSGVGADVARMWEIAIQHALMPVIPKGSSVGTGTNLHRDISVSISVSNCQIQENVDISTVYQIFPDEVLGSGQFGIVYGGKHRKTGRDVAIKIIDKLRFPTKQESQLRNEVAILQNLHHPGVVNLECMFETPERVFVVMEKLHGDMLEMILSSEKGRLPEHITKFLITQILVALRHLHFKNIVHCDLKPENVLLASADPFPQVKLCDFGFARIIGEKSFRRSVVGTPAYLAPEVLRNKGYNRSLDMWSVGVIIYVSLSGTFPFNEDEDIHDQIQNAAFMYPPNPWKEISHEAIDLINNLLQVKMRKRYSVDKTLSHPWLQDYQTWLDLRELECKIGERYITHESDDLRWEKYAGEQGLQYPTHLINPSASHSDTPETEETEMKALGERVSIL
The note with it: at 0.1 µM.

The target of assay [9] is T2, Serine/threonine-protein kinase D1 (Homo sapiens). The note with it: at 1 µM.
Assay [10] has as its target T3, Serine/threonine-protein kinase D2 (Homo sapiens) (UniProt Q9BZL6).
T3 sequence (whole entry): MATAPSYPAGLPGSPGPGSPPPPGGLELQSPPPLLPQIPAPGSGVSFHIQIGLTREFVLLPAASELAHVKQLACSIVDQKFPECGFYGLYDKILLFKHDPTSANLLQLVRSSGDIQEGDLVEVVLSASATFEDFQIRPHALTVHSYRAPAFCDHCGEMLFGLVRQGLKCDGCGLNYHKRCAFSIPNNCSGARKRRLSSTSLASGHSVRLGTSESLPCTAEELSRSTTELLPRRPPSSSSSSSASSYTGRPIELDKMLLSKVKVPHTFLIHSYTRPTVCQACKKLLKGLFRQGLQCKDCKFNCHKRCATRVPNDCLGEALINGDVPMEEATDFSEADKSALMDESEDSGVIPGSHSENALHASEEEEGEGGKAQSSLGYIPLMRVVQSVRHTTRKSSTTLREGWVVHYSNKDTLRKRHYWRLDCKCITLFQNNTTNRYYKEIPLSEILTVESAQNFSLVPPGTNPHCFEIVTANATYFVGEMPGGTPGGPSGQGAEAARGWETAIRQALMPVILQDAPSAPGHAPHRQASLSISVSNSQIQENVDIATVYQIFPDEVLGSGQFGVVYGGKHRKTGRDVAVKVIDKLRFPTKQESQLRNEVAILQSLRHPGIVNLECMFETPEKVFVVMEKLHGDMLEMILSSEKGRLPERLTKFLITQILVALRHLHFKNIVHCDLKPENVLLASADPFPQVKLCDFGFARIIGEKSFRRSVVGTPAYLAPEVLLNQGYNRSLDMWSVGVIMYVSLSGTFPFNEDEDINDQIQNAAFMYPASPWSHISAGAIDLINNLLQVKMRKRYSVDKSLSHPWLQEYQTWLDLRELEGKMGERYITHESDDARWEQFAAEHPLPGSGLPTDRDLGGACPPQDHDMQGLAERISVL
The note with it: at 0.1 µM.

Assay [11] deals with T3, Serine/threonine-protein kinase D2 (Homo sapiens). To be noted: at 1 µM.
Assay [12] concerns the target T4, Serine/threonine-protein kinase D3 (Homo sapiens) (UniProt O94806).
T4 sequence (whole entry): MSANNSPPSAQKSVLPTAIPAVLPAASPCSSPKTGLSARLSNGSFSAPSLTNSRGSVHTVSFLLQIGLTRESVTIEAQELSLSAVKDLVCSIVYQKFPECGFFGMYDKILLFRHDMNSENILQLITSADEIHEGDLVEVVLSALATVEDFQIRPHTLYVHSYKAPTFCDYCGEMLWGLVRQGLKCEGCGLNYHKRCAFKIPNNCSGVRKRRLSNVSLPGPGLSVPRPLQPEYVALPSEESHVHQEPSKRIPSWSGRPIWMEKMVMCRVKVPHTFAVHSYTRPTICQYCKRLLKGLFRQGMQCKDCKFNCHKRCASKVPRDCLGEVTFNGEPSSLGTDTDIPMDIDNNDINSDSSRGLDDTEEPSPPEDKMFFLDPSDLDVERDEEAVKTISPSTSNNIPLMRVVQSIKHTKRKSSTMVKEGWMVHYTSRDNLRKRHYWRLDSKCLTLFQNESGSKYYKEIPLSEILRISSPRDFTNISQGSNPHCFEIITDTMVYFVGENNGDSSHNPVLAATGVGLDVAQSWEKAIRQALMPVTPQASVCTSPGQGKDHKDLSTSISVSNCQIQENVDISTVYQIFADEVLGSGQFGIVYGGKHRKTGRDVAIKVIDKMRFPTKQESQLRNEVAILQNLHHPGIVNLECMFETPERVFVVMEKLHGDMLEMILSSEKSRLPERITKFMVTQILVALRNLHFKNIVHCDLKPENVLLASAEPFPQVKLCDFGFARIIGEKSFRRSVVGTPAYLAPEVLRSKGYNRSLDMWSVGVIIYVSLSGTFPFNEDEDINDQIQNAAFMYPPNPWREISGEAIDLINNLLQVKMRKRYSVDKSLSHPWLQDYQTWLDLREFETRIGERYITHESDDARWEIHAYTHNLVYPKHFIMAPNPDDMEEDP
The note with it: at 0.1 µM.

For assay [13], the target named is T4, Serine/threonine-protein kinase D3 (Homo sapiens). To be noted: at 1 µM.
For assay [14], the target named is T5, cGMP-dependent protein kinase 1 (Homo sapiens) (UniProt Q13976).
T5 sequence (whole entry): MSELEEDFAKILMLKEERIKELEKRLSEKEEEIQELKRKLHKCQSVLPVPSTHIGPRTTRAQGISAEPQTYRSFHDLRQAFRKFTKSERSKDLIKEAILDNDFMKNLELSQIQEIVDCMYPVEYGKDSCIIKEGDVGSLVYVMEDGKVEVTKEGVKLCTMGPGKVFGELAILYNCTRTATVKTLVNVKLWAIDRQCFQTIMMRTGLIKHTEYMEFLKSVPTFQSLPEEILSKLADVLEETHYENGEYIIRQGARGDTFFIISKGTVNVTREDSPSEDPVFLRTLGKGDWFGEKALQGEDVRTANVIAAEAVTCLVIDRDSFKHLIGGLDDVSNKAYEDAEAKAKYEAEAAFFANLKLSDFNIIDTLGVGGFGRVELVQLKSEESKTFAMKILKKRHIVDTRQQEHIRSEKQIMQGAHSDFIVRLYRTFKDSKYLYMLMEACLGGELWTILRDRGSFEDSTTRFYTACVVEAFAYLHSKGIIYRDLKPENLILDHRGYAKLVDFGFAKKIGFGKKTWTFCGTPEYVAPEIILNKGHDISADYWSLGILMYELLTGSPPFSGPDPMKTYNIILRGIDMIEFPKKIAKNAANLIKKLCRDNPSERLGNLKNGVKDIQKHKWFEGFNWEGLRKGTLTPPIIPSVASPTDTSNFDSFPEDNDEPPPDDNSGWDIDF
To be noted: at 0.1 µM.

For assay [15], the target named is T5, cGMP-dependent protein kinase 1 (Homo sapiens). To be noted: at 1 µM.
Assay [16] deals with T6, cGMP-dependent protein kinase 2 (Homo sapiens) (UniProt Q13237).
T6 sequence (whole entry): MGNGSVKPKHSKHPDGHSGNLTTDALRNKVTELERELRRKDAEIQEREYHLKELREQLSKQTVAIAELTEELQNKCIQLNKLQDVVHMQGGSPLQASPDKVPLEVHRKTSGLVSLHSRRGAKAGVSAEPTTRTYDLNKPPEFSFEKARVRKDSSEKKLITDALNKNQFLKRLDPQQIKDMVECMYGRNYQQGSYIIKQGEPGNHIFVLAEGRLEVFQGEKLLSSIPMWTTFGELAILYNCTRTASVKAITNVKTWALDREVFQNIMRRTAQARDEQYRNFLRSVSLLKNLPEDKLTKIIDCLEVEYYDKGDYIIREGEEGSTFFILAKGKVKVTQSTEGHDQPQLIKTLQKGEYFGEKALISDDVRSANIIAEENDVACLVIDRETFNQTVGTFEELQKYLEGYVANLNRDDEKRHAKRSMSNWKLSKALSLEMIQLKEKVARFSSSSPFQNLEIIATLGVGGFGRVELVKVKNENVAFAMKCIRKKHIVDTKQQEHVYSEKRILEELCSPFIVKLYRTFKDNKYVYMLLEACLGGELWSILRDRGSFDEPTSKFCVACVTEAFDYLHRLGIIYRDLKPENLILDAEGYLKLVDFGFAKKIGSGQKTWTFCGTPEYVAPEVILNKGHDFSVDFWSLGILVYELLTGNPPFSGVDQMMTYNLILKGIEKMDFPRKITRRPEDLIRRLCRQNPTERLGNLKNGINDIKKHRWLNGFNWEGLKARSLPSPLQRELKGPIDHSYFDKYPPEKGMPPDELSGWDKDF
To be noted: at 0.1 µM.

Assay [17] deals with T6, cGMP-dependent protein kinase 2 (Homo sapiens). The note with it: at 1 µM.
In assay [18] the target is T7, cAMP-dependent protein kinase catalytic subunit PRKX (Homo sapiens) (UniProt P51817).
T7 sequence (whole entry): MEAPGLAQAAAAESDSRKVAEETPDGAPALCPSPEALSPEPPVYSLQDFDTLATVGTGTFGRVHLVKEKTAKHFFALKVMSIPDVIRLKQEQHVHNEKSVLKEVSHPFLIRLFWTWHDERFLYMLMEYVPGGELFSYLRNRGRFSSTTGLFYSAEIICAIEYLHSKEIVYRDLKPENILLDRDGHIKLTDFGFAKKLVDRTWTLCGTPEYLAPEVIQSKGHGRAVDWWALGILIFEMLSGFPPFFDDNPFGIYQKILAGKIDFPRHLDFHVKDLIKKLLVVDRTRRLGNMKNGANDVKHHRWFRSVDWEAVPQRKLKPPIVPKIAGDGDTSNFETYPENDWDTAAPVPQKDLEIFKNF
To be noted: at 0.1 µM.

The target of assay [19] is T7, cAMP-dependent protein kinase catalytic subunit PRKX (Homo sapiens). To be noted: at 1 µM.
In assay [20] the target is Rho-associated protein kinase 1 (Homo sapiens) (UniProt Q13464). To be noted: at 0.1 µM.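 Further: values are mean percent inhibition of ROCK1.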
Rho-associated protein kinase 1 (Homo sapiens), sequence (Q13464 2-1354 limits assumed): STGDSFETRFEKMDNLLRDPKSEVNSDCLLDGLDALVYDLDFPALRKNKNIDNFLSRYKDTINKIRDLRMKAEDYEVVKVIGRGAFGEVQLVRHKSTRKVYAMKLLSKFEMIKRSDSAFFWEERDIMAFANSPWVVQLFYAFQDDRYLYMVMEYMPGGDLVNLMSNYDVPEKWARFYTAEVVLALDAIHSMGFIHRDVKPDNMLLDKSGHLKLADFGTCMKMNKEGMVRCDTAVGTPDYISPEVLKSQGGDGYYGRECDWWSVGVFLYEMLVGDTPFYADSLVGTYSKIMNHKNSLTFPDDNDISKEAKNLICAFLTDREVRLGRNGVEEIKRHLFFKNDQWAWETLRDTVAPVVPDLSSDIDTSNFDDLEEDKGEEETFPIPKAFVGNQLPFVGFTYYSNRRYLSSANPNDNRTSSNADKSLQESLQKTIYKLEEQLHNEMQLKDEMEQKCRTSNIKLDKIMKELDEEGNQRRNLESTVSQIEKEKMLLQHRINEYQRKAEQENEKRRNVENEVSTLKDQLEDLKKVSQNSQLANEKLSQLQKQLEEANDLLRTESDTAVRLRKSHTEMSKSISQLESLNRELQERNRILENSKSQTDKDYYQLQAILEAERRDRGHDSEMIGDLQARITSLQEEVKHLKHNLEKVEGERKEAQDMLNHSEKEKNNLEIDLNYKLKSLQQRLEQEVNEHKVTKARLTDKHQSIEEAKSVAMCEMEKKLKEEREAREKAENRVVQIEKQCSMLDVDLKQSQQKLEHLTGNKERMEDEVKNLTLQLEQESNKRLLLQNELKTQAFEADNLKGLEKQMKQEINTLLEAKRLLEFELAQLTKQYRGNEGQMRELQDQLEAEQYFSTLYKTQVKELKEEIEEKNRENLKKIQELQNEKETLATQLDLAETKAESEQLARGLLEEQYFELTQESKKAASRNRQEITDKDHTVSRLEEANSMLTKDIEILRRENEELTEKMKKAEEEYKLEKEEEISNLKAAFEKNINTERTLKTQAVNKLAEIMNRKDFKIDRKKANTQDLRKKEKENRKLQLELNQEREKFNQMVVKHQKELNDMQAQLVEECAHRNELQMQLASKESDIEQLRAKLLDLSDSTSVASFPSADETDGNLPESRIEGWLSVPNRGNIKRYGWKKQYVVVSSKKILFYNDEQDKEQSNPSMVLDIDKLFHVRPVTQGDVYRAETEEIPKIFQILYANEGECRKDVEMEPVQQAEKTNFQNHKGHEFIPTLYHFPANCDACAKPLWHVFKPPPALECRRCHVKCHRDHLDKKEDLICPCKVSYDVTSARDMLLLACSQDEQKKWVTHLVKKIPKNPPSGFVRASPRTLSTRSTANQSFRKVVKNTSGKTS

Protein kinase C beta type (Homo sapiens), sequence (P05771 2-671 limits assumed): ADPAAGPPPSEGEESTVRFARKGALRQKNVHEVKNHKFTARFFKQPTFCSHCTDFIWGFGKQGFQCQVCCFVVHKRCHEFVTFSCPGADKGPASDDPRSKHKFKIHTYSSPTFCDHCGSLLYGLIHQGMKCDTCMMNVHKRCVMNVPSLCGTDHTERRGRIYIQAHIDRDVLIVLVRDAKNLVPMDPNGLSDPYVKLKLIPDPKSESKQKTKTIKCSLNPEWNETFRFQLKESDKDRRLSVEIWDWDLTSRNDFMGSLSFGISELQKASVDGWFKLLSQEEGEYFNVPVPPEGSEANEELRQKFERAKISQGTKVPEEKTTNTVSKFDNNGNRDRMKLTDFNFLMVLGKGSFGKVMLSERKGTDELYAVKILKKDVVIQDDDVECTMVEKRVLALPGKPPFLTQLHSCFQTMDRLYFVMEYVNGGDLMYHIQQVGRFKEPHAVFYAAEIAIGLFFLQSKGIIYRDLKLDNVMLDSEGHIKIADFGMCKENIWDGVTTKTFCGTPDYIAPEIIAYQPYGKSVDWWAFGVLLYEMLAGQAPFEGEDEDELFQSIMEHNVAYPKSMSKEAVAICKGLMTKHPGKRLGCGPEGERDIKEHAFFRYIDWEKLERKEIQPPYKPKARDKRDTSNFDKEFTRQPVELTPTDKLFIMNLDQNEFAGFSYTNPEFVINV
Protein kinase C theta type (Homo sapiens), sequence (Q04759 whole entry, looked up): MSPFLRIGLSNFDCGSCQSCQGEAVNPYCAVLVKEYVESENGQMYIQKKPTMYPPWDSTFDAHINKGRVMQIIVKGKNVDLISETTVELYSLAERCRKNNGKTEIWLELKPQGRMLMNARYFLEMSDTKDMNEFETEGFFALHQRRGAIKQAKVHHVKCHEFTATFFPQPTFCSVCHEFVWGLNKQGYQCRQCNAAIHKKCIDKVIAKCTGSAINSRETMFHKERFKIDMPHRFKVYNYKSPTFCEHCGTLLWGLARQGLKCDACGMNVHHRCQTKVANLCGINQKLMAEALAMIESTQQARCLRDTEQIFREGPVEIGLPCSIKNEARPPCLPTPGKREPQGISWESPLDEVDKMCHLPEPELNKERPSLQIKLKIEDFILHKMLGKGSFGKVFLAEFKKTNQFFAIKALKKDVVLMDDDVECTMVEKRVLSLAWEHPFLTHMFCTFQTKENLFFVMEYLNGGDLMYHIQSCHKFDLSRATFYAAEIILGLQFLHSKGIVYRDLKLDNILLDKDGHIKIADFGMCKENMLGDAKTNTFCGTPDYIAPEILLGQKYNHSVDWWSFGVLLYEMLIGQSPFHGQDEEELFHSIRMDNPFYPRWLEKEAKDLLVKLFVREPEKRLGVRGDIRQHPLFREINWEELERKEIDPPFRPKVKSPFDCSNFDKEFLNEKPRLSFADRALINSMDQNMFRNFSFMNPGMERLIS

Take `CN1CCC(n2cnc(-c3ccc(F)cc3)c2-c2ccnc(NCCO)n2)CC1`: the inhibition amounted to 5.6% in [1]; 1.02% in [2]; 1.08% in assay [3]; 3.59% in [4]; 5.13% in [5]; 1.17% in assay [6]. Further, the inhibition worked out at 7.68% in assay [7]; 5.8% in assay [8]; 14.6% in [9]; 4.75% in [10]; 14.8% in assay [11]; 6.16% in assay [12]. Further, the inhibition is 11% in assay [13]; 1.3% in assay [14]; 4.89% in assay [15]; 2.55% in assay [16]; 5.54% in [17]; 3.06% in assay [18]. The values for the inhibition in assay [19] and in assay [20] were 5.03% and 0.7%, respectively.
As to `COc1ccccc1-c1cc(/C=C2\C(=O)Nc3ncc(Br)cc32)cc(Br)c1O`, the inhibition in [1] was found to be 2.98%; in assay [2], 0.64%; in assay [3], 2.57%; in assay [4], 1.61%; in assay [5], 1.73%; in [6], 2.24%. Further, the inhibition in assay [7] is 0.81%; in [8], 3.57%; in assay [9] it was 6.42%; in assay [10] it was 4.74%; in [11], 6.48%; in assay [12] it was 5.02%. Moreover, the inhibition in assay [13] is 6.21%; in assay [14], 2.01%; in assay [15] it was 5.3%; in assay [16], 1.73%; in assay [17] it was 5.97%; in assay [18] it was 0.16%. The inhibition is 0.16% in assay [19] and 0.21% in assay [20].
